“And” between values parts separate entries of the source, which are not always exact repeats. Equal values may be shown once. Inconclusive results are not listed. A number with no mark means an inactive call. The source made the active and inactive calls. Calls follow the shape of the dose curve; as a rule, active = well fitted cell-killing curve with a large enough effect; inconclusive = small, poorly fitted or top-dose-only effect, or effect the other way; inactive = no such curve, though single readings can be large or run the other way.
Potency is read from the fitted curve at half-maximal effect.

A short description of this assay: Viability qHTS for spleen associated tyrosine kinase inhibitor (SYKi) drug resistant MV4-11 cells (AID 1963824). Also: nearly all actives have a fitted effect of over 35% in size. The following applies: SYKi-resistant MV4-11 viability, CellTiter-Glo, 72 h; series mostly up to 45 µM. An outline of the steps: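 SYK-inhibitor-resistant MV4-11 AML cells were seeded at 500 per well onto compound and cultured 72 hours (37 °C, 5% CO2). CellTiter-Glo was then added, and after 10 min at room temperature, luminescence gave viability.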
As for `COc1cc2ncnc(Nc3cccc(O)c3)c2cc1OC`, the Potency is 0.651 µM (active).

Take `C=CC(C)(CCC=C(C)C)O[C@@H]1O[C@H](CO)[C@@H](O)[C@H](O)[C@H]1O` (stereo partly drawn): the Potency result is “inactive”.

As for `CCOC(=O)c1cnc2ccc(-c3cncc(NS(=O)(=O)c4ccccc4)c3)cn12`, the Potency was 0.231 µM (active).

For `CNC(=O)O[C@H]1COc2ccc(N3CCN(C4COC4)CC3)cc2[C@@H]1NC(=O)c1ccc(F)cc1`, the Potency entry is “inactive”.

As to `O=S(=O)(Nc1ccccn1)c1ccc(N=Cc2c(O)[nH]c3ccc4ncsc4c23)cc1`, the Potency was 0.299 µM (active).

On to `CC#CC(=O)Nc1ccc2ncnc(Nc3cccc(Br)c3)c2c1`, for which the Potency was 1.46 µM (active) and 580 nM (active).

For the molecule `C[C@@H]1O[C@@H](O[C@H]2[C@H](O)[C@@H](O)[C@H](OC3CCC4(C)C5CCC(C)(C(CO)OC6OC(CO)C(O)C(O)C6O)CC5=CCC4C3(C)C)O[C@@H]2CO)[C@H](O)[C@H](O)[C@H]1O` (stereo partly drawn), the Potency result was “inactive”.

As for `O=C(/C=C/c1ccccc1O)O[C@@H]1O[C@H](CO)[C@@H](O)[C@H](O)[C@H]1O`, the Potency entry was “inactive”.

As to `O=C(CC1CC(c2ccc(F)cc2F)=NO1)N1CCOCC1` (stereo not drawn), the Potency entry was “inactive”.

As for `CN1[C@@H]2CC[C@H]1CC(OC(=O)C(CO)c1ccccc1)C2` (stereo partly drawn), the Potency result was “inactive”.

As to `O=C(Cc1ccccc1)OC[C@H]1O[C@H](O[C@H]2O[C@H](CO)[C@@H](O)[C@H](O)[C@H]2O)[C@H](O)[C@@H](O)[C@@H]1O`, the Potency entry was “inactive”.

Consider `O=c1cc[nH]c(=S)[nH]1`, for which the Potency was 11.9 µM (active).

In the case of `COc1ccc(/C=C/C(=O)O[C@@H]2[C@@H](O)[C@H](C)O[C@@H](OC3C4C=COC(O[C@@H]5O[C@H](CO)[C@@H](O)[C@H](O)[C@H]5O)C4C4(CO)OC34)[C@@H]2O)cc1OC` (stereo partly drawn), the Potency result was “inactive”.

In the case of `O=C(/C=C/c1ccc(O)cc1)O[C@H]1[C@H](OC2CCCCC2O)O[C@H](CO)[C@@H](O)[C@@H]1O` (stereo partly drawn), the Potency entry is “inactive”.

As to `COc1cc(C(=O)OCC2=CCC3C(C(=O)O)=COC(O[C@@H]4O[C@H](CO)[C@@H](O)[C@H](O)[C@H]4O)C23)ccc1O` (stereo partly drawn), the Potency result is “inactive”.

Turning to `CC(NC(=O)CC(=O)O)C(=O)Nc1ccccc1C(N)=O` (stereo not drawn), the Potency result is “inactive”.

With `CC1CCC23COC(=O)C2=CC(O)CC3C1(C)CCc1ccoc1` (stereo not drawn), the Potency entry is “inactive”.

On to `COc1cc(Br)c(Nc2nc(-c3c(C)nc4ncccn34)cs2)c(Br)c1`, for which the Potency is 1.16 µM (active).

On to `C=C1CCC2C(C)(C)C(O)CCC2(C)C1CCC(C)CCO` (stereo not drawn), for which the Potency is 12.8 µM (active).

As to `CCNC(=O)c1noc(-c2cc(Cl)c(O)cc2O)c1-c1ccc(OC)cc1`, the Potency is 0.058 µM (active).

In the case of `C=C1C(=O)OC2/C=C(\COC(C)=O)CC/C=C(\C=O)CC(OC(=O)C(C)CC)C12` (stereo not drawn), the Potency is 1.12 µM (active).

On to `C=CC(C)(O)CC/C=C(\C)C(=O)OCC1OC(OC2CCC3(C)C(CCC4(C)C3CC=C3C5CC(C)(C)C(O)CC5(C(=O)O)CCC34C)C2(C)C)C(O)C(OC2OC(CO)C(O)C(OC3OC(CO)C(O)C(OC4OC(COC5OC(CO)C(O)C(O)C5O)C(O)C(O)C4O)C3O)C2O)C1O` (stereo not drawn), for which the viability, % of control is 108% [at 9.25 µM].

With `CC(C)c1ccc(NC(=O)c2cccs2)c(-c2nc3ccccc3[nH]c2=O)c1`, the Potency is 11.6 µM (active).

For the molecule `Cc1ccccc1CN1C2=NCCN2C(=O)C2=C1CCN(Cc1ccccc1)C2`, the Potency is 9.2 µM (active).

Take `C=C1C(=O)O[C@@H]2C[C@@]3(C)CCC[C@H](C)C3=C[C@H]12`: the Potency was 7.31 µM (active).

As for `C=C(C)[C@@H]1CC[C@]2(C)CC[C@]3(C)C(CCC4[C@@]5(C)CC[C@H](O)C(C)(C)C5CC[C@]43C)C12` (stereo partly drawn), the Potency entry is “inactive”.

For the molecule `N#C/C(=C\c1ccc(O)c(O)c1)C(=O)NCCCc1ccccc1`, the Potency is 8.2 µM (active).

Regarding `C[C@@H]1O[C@@H](O[C@H]2[C@H](OC(=O)C34CCC(C)(C)CC3C3=CCC5C6(C)CC(O)C(O[C@@H]7O[C@H](CO)[C@@H](O)[C@H](O)[C@H]7O)C(C)(C(=O)O)C6CCC5(C)C3(CO)CC4)O[C@H](C)[C@H](O)[C@@H]2O)[C@H](O)[C@H](O)[C@H]1O[C@@H]1OC[C@@H](O)[C@H](O)[C@H]1O` (stereo partly drawn), the viability, % of control was 109% [at 9.25 µM].

Values taken from PubChem BioAssay (NCATS).
